Compound in the test: COC(=O)C#Cc1ccccc1 [methyl 3-phenylpropiolate]
Kind of test: log2 ratio of iodoacetamide-alkyne labeling of the cysteine site, DMSO over compound (competition); higher = stronger covalent engagement of the cysteine by the compound, active = 1 or more. Particulars: 500 µM; treatment time 1 h; system: HEK293T cell lysate. In a few lines: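 Electrophile (500 µM) or vehicle was added to HEK293T lysate (2 mg/mL) for 1 h at ambient temperature before iodoacetamide alkyne labelling (1 h) and click coupling to sCIP-TMT reagents. After pooling, overnight trypsin digestion at 37 °C, streptavidin enrichment and acid elution, peptides were measured by Orbitrap Eclipse LC-MS/MS with FAIMS and quantified in FragPipe. Each cysteine's log2 competition ratio compares mean control-channel with mean compound-channel reporter intensity, control over compound. Data came from duplicate channels across three replicates, excluding cysteines quantified in only one replicate.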

Of roughly 6,500 targets only a part is listed; those with a hit were picked by preference. About 2% of all pairs of compound and target were hits. A number with no mark means an inactive call.

UniProt O95757, sequence (O95757 whole entry, looked up): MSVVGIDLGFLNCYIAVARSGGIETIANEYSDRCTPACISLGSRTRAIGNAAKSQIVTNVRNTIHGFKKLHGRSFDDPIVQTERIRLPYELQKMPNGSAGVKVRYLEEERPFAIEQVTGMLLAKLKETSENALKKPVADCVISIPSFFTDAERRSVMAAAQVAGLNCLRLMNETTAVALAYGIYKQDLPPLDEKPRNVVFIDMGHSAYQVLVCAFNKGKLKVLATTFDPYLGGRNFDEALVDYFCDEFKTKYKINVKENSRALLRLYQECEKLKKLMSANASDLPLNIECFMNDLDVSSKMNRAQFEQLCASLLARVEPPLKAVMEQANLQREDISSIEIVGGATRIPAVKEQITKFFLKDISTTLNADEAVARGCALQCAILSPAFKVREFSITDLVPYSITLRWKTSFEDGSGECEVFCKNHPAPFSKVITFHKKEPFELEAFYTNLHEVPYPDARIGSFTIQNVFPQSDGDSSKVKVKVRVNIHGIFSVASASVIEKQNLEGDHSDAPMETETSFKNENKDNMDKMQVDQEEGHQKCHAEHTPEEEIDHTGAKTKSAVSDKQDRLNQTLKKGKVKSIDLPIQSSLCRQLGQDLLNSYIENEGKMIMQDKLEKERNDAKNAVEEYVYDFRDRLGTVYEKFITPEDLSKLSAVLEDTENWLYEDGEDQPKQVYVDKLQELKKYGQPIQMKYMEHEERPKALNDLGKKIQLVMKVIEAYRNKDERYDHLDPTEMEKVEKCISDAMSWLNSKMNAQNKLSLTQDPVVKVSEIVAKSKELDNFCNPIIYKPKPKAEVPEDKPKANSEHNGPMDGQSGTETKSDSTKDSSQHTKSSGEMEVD
UniProt O95197, sequence (O95197 whole entry): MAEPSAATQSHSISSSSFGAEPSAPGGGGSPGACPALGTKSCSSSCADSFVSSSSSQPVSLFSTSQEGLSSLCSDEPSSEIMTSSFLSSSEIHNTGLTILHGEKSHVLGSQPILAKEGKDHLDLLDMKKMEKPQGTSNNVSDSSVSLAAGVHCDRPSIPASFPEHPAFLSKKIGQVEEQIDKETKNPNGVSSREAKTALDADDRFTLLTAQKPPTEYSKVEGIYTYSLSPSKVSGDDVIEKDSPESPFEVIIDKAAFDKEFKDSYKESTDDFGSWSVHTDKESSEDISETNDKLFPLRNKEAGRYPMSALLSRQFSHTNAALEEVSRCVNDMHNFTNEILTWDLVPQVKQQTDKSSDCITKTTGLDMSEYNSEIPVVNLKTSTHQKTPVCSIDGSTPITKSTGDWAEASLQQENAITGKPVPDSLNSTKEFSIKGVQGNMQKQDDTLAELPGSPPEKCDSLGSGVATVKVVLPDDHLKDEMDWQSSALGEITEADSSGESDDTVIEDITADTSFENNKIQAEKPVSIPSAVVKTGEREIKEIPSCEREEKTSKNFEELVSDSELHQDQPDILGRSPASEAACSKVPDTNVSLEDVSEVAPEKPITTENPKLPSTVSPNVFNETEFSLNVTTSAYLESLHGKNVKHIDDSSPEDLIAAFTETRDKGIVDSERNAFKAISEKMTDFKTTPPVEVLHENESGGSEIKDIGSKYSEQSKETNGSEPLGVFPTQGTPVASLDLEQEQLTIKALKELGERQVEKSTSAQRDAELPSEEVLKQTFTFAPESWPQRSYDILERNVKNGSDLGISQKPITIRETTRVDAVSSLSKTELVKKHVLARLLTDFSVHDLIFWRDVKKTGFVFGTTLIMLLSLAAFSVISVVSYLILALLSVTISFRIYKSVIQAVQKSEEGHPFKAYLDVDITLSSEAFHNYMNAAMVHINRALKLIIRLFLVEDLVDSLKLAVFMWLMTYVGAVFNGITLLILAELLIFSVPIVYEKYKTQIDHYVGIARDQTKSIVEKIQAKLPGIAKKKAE
UniProt P40227, sequence (P40227 whole entry, looked up): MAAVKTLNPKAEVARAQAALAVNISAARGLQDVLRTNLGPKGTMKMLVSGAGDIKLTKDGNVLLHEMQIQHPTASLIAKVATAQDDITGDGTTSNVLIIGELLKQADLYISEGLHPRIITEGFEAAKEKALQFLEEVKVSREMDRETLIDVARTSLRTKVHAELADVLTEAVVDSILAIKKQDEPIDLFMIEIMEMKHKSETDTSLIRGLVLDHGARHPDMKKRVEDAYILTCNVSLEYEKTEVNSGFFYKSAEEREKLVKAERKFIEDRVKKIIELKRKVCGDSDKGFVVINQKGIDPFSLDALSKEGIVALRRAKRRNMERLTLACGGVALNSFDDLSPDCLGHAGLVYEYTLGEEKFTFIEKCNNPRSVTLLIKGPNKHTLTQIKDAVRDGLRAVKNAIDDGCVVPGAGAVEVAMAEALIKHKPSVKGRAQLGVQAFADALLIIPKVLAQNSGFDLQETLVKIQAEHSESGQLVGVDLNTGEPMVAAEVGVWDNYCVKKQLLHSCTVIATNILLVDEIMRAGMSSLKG
UniProt P21333, sequence (P21333 whole entry, looked up): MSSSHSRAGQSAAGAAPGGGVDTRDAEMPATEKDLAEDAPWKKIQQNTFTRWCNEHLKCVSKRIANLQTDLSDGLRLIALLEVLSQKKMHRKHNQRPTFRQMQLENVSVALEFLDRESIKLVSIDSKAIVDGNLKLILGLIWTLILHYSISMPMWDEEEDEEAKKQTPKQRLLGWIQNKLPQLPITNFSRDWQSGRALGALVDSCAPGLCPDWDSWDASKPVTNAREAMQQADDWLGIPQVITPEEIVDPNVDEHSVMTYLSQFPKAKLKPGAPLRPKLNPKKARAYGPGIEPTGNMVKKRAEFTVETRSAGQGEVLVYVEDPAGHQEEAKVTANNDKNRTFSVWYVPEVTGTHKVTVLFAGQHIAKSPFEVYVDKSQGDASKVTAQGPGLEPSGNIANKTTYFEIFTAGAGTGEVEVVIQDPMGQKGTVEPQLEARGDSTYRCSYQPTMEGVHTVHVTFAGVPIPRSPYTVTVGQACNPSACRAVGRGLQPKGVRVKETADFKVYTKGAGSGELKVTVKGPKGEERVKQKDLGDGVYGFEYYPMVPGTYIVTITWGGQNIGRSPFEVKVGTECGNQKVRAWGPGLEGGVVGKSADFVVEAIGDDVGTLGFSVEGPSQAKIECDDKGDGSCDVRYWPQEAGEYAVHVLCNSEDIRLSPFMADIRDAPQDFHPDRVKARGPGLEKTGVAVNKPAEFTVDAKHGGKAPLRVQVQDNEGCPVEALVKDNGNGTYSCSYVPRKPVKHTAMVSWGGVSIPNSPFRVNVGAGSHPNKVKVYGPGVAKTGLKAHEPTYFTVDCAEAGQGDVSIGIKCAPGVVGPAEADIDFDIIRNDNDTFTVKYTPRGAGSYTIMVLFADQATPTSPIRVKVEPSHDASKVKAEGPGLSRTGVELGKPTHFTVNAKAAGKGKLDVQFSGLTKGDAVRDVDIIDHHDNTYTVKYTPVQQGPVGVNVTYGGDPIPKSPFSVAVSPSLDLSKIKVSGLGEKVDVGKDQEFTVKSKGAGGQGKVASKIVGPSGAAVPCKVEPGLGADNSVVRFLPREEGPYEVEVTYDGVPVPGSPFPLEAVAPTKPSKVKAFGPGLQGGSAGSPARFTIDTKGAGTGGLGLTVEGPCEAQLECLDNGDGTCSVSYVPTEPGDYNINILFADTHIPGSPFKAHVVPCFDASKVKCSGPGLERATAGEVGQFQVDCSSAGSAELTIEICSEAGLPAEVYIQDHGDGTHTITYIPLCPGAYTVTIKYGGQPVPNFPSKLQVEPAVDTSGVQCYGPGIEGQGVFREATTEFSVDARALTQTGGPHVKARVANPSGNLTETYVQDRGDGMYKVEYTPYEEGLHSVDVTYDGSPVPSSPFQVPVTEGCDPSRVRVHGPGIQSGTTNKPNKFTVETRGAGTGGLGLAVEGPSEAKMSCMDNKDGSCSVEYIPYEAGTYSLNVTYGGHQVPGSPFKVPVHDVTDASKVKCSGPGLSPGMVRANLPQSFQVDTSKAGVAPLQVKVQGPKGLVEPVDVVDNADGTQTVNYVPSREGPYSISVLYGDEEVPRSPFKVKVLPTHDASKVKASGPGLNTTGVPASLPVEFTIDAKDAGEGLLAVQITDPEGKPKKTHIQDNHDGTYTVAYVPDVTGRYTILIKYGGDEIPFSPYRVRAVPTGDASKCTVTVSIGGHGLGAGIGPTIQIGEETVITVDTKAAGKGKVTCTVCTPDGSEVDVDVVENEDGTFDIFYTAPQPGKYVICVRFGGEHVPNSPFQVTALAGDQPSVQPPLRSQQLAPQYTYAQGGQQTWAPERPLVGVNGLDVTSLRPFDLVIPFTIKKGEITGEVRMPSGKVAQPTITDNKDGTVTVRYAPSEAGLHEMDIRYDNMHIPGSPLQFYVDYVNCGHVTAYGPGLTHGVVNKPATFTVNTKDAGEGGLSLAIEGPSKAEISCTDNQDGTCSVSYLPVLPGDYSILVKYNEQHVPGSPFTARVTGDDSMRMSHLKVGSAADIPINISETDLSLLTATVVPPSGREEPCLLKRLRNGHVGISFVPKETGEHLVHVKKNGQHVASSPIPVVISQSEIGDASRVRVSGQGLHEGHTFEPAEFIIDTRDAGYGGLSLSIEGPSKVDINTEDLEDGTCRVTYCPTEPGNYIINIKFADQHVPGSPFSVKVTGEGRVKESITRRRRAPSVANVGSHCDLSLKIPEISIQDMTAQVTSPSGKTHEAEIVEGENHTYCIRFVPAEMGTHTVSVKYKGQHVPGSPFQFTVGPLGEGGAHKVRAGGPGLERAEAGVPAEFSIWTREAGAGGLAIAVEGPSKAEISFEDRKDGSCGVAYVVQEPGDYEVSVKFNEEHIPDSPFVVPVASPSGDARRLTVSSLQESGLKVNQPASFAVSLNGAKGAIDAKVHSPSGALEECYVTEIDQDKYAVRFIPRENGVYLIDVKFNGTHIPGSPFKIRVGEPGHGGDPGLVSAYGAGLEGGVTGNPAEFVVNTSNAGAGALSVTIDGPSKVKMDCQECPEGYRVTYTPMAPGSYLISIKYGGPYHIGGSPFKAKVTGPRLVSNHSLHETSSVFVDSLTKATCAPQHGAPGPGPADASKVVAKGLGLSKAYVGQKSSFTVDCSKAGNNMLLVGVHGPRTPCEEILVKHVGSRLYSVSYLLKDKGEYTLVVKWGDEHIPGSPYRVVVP

In the case of NSF C11 (UniProt P46459), the “log2 ratio of iodoacetamide-alkyne labeling” value (shortened to “log2 ratio”) was 0.206.
In the case of ACAA1 C123 (UniProt P09110), the “log2 ratio” value is -0.0075.
Next, CCT6A C282 (UniProt P40227): 0.13; STIP1 C339 (UniProt P31948): 0.0728; SEPHS1 C31 (UniProt P49903): 0.175.
In the case of CRKL C249 (UniProt P46109), the “log2 ratio” value was 1.61 (active).
In the case of RANBP2 C3071 (UniProt P49792) it was 0.0882; in that of MSH2 C333 (UniProt P43246), 1.16 (active).
In the case of ETFB C71 (UniProt P38117) it was 0.579; in that of PTPN2 C330 (UniProt P17706), 0.608.
Next, HSPA4L C167 (UniProt O95757): -0.00119; UniProt P49591_C438: 0.0645.
For the target UniProt P26367_C94, the “log2 ratio” value was 0.097.
In the case of POLD1 C837 (UniProt P28340) it was 1.16 (active); in that of FLNA C2107 (UniProt P21333), 0.12.
PYGB C326 (UniProt P11216): the “log2 ratio” value is 0.332.
Next, MPI C289 (UniProt P34949): -0.0268.
In the case of UniProt P25705_C244 it was 0.205.
With DCK C9 (UniProt P27707), the “log2 ratio” value was 1.15 (active).
In the case of VDAC2 C227 (UniProt P45880) it was 1.39 (active); in that of RPS5 C66 (UniProt P46782), 2.5 (active); in that of RTN3 C34 (UniProt O95197), 1.43 (active).
In the case of SP1 C604 (UniProt P08047) it was -0.0454.

The values above are taken from the supplement of paper PMC11006884.
